# Measured values taken from the supplement of paper PMC10477191.
# ± gives the standard deviation of the averaged measurements.
# Assays:
# Experiment in all cases: odor-evoked OSN spike response (post minus pre-stimulus); higher = stronger neuronal excitation
# Conditions in all cases: odor dilution: 10^-4
# [1] = tested on: Drosophila ezoana antennal basiconic sensillum ab2
# Summary of the method: (§1)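 Single sensillum recordings were made with a tungsten electrode at the base of antennal basiconic sensilla of restrained adult flies, with up to 3 sensilla per fly. Filter paper loaded with 10 µl of odorant at 10^−4 in mineral oil or DMSO was delivered as a 500 ms air pulse into a charcoal-filtered, humidified 1.5 l min^−1 air stream. The response is the change in spike frequency between 1-second pre- and post-stimulus windows (Auto Spike software), averaged over replicate sensilla.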
# [2] = tested on: Drosophila ezoana antennal basiconic sensillum ab3
# Summary of the method: as §1
# [3] = tested on: Drosophila ezoana antennal basiconic sensillum ab8
# Summary of the method: as §1
# [4] = tested on: Drosophila ezoana antennal basiconic sensillum ab9
# Summary of the method: as §1
# [5] = tested on: Drosophila virilis antennal basiconic sensillum AB1
# Summary of the method: as §1
# [6] = tested on: Drosophila virilis antennal basiconic sensillum AB3
# Summary of the method: as §1
# [7] = tested on: Drosophila virilis antennal basiconic sensillum AB6
# Summary of the method: as §1
# [8] = tested on: Drosophila virilis antennal basiconic sensillum AB7
# Summary of the method: as §1
# [9] = tested on: Drosophila virilis antennal basiconic sensillum AB8
# Summary of the method: as §1
# [10] = tested on: Drosophila virilis antennal basiconic sensillum AB9
# Summary of the method: as §1
# [11] = tested on: Drosophila virilis antennal basiconic sensillum AB11
# Summary of the method: as §1
# [12] = tested on: Drosophila virilis antennal basiconic sensillum AB2
# Summary of the method: as §1
# [13] = tested on: Drosophila ezoana antennal basiconic sensillum ab1
# Summary of the method: as §1
# [14] = tested on: Drosophila ezoana antennal basiconic sensillum ab4
# Summary of the method: as §1
compound,measurement,setting,value
CCOC(=O)CC(C)O (stereo not given) [Ethyl-3-hydroxybutyrate],odor-evoked OSN spike response,[1],60.9 ± 32 spikes/s
same,odor-evoked OSN spike response,[2],133 ± 55 spikes/s
same,odor-evoked OSN spike response,[3],108 ± 45 spikes/s
same,odor-evoked OSN spike response,[4],59.2 ± 23 spikes/s
same,odor-evoked OSN spike response,[5],70.5 ± 24 spikes/s
same,odor-evoked OSN spike response,[6],167 ± 54 spikes/s
same,odor-evoked OSN spike response,[7],63.2 ± 25 spikes/s
same,odor-evoked OSN spike response,[8],85.6 ± 14 spikes/s
same,odor-evoked OSN spike response,[9],53 ± 9.4 spikes/s
same,odor-evoked OSN spike response,[10],58.3 ± 24 spikes/s
CC(C)=CCCC(C)=CC=O (mixture of isomers) [citral],odor-evoked OSN spike response,[2],52.2 ± 25 spikes/s
same,odor-evoked OSN spike response,[4],55.8 ± 30 spikes/s
C=CC(O)CCCCC (stereo not given) [1-octen-3-ol],odor-evoked OSN spike response,[3],118 ± 51 spikes/s
same,odor-evoked OSN spike response,[4],50.6 ± 26 spikes/s
same,odor-evoked OSN spike response,[7],114 ± 44 spikes/s
same,odor-evoked OSN spike response,[8],106 ± 11 spikes/s
same,odor-evoked OSN spike response,[9],113 ± 14 spikes/s
CCOC(=O)c1ccccc1 [ethyl benzoate],odor-evoked OSN spike response,[1],69.5 ± 30 spikes/s
same,odor-evoked OSN spike response,[2],64 ± 27 spikes/s
same,odor-evoked OSN spike response,[4],105 ± 28 spikes/s
same,odor-evoked OSN spike response,[11],23.1 ± 7.8 spikes/s
same,odor-evoked OSN spike response,[10],85.5 ± 21 spikes/s
CCCCC(C)=O [2-hexanone],odor-evoked OSN spike response,[2],52.9 ± 26 spikes/s
same,odor-evoked OSN spike response,[8],50.8 ± 8.6 spikes/s
CC(C)OC(=O)c1ccccc1 [isopropyl benzoate],odor-evoked OSN spike response,[1],91.2 ± 45 spikes/s
same,odor-evoked OSN spike response,[2],54.9 ± 29 spikes/s
same,odor-evoked OSN spike response,[4],58.6 ± 20 spikes/s
same,odor-evoked OSN spike response,[11],54 ± 12 spikes/s
same,odor-evoked OSN spike response,[12],45.6 ± 23 spikes/s
CCC(=O)OCCC(C)C [Isopentyl propionate],odor-evoked OSN spike response,[3],79 ± 39 spikes/s
same,odor-evoked OSN spike response,[4],66.7 ± 31 spikes/s
same,odor-evoked OSN spike response,[9],56.8 ± 27 spikes/s
same,odor-evoked OSN spike response,[10],86.6 ± 27 spikes/s
CCCCCCO [1-hexanol],odor-evoked OSN spike response,[2],53 ± 23 spikes/s
same,odor-evoked OSN spike response,[3],176 ± 44 spikes/s
same,odor-evoked OSN spike response,[8],61.4 ± 22 spikes/s
same,odor-evoked OSN spike response,[9],239 ± 25 spikes/s
same,odor-evoked OSN spike response,[10],28.8 ± 14 spikes/s
CC(C)CCO [Isopentyl alcohol],odor-evoked OSN spike response,[3],65.8 ± 25 spikes/s
same,odor-evoked OSN spike response,[8],51.2 ± 14 spikes/s
CCCCCCCC(C)=O [2-nonanone],odor-evoked OSN spike response,[2],57.8 ± 38 spikes/s
CCCC(O)CC (stereo not given) [3-hexanol],odor-evoked OSN spike response,[3],52.3 ± 27 spikes/s
same,odor-evoked OSN spike response,[8],57 ± 28 spikes/s
CCCOC(C)=O [propyl acetate],odor-evoked OSN spike response,[2],50 ± 27 spikes/s
same,odor-evoked OSN spike response,[3],51 ± 32 spikes/s
same,odor-evoked OSN spike response,[4],60.9 ± 37 spikes/s
same,odor-evoked OSN spike response,[10],84.2 ± 24 spikes/s
CCOC(=O)C(C)O (stereo not given) [Ethyl lactate],odor-evoked OSN spike response,[13],70.3 ± 53 spikes/s
same,odor-evoked OSN spike response,[2],129 ± 36 spikes/s
same,odor-evoked OSN spike response,[3],51.4 ± 27 spikes/s
same,odor-evoked OSN spike response,[4],66.3 ± 26 spikes/s
same,odor-evoked OSN spike response,[5],128 ± 32 spikes/s
same,odor-evoked OSN spike response,[6],156 ± 44 spikes/s
same,odor-evoked OSN spike response,[7],50 ± 22 spikes/s
same,odor-evoked OSN spike response,[8],52.6 ± 7.5 spikes/s
same,odor-evoked OSN spike response,[9],44.8 ± 12 spikes/s
same,odor-evoked OSN spike response,[10],72.4 ± 20 spikes/s
CCOC(C)=O [Ethyl acetate],odor-evoked OSN spike response,[13],56.4 ± 35 spikes/s
same,odor-evoked OSN spike response,[2],60.2 ± 27 spikes/s
same,odor-evoked OSN spike response,[5],69.2 ± 27 spikes/s
same,odor-evoked OSN spike response,[12],65 ± 20 spikes/s
C/C=C/C(=O)OCC [Ethyl crotonate],odor-evoked OSN spike response,[1],61.5 ± 39 spikes/s
same,odor-evoked OSN spike response,[4],50.1 ± 30 spikes/s
same,odor-evoked OSN spike response,[12],47.5 ± 26 spikes/s
COC(=O)c1ccccc1O [Methyl salicylate],odor-evoked OSN spike response,[13],52.1 ± 33 spikes/s
same,odor-evoked OSN spike response,[2],64.8 ± 22 spikes/s
same,odor-evoked OSN spike response,[5],49 ± 22 spikes/s
CCCC(=O)OCC [ethyl butanoate],odor-evoked OSN spike response,[12],71.9 ± 26 spikes/s
same,odor-evoked OSN spike response,[8],68.8 ± 9.7 spikes/s
same,odor-evoked OSN spike response,[10],75.9 ± 26 spikes/s
CCCCC(C)O (stereo not given) [2-hexanol],odor-evoked OSN spike response,[2],55 ± 32 spikes/s
same,odor-evoked OSN spike response,[8],61.4 ± 9.6 spikes/s
COc1ccccc1O [guaiacol],odor-evoked OSN spike response,[4],50.8 ± 26 spikes/s
same,odor-evoked OSN spike response,[7],73.3 ± 47 spikes/s
CC(=O)c1ccccc1 [Acetophenone],odor-evoked OSN spike response,[3],71.8 ± 25 spikes/s
same,odor-evoked OSN spike response,[4],68.3 ± 26 spikes/s
CC(=O)CCC=C(C)C [6-methyl-5-hepten-2-one],odor-evoked OSN spike response,[8],150 ± 34 spikes/s
CCCCCCCC(C)O (stereo not given) [2-nonanol],odor-evoked OSN spike response,[2],55 ± 26 spikes/s
CCCCCC(=O)OCC [ethyl hexanoate],odor-evoked OSN spike response,[2],141 ± 28 spikes/s
same,odor-evoked OSN spike response,[3],77.2 ± 32 spikes/s
same,odor-evoked OSN spike response,[4],56.8 ± 31 spikes/s
same,odor-evoked OSN spike response,[6],153 ± 23 spikes/s
same,odor-evoked OSN spike response,[8],49 ± 24 spikes/s
same,odor-evoked OSN spike response,[9],66.1 ± 8.9 spikes/s
same,odor-evoked OSN spike response,[10],67.4 ± 21 spikes/s
CCCCCCOC(C)=O [Hexyl acetate],odor-evoked OSN spike response,[2],121 ± 33 spikes/s
same,odor-evoked OSN spike response,[3],88.7 ± 39 spikes/s
same,odor-evoked OSN spike response,[9],35.3 ± 18 spikes/s
same,odor-evoked OSN spike response,[10],53.3 ± 21 spikes/s
"CC(O)C(C)O (stereo not given) [2,3-Butanediol]",odor-evoked OSN spike response,[13],68.2 ± 35 spikes/s
same,odor-evoked OSN spike response,[2],51.5 ± 25 spikes/s
same,odor-evoked OSN spike response,[5],71.5 ± 10 spikes/s
same,odor-evoked OSN spike response,[6],67.8 ± 30 spikes/s
same,odor-evoked OSN spike response,[8],66.2 ± 17 spikes/s
C[C@H]1CCC[C@@]2(C)CCCC[C@]12O [geosmin],odor-evoked OSN spike response,[14],119 ± 39 spikes/s
CCCCCC(C)=O [2-heptanone],odor-evoked OSN spike response,[2],64.7 ± 28 spikes/s
same,odor-evoked OSN spike response,[3],54.2 ± 25 spikes/s
same,odor-evoked OSN spike response,[8],155 ± 25 spikes/s
CC(=O)C(C)O (stereo not given) [acetoin],odor-evoked OSN spike response,[13],79.9 ± 48 spikes/s
same,odor-evoked OSN spike response,[2],135 ± 51 spikes/s
same,odor-evoked OSN spike response,[4],57.3 ± 30 spikes/s
same,odor-evoked OSN spike response,[5],82.8 ± 39 spikes/s
same,odor-evoked OSN spike response,[6],226 ± 54 spikes/s
same,odor-evoked OSN spike response,[10],97.4 ± 24 spikes/s
CCCCCOC(C)=O [pentyl acetate],odor-evoked OSN spike response,[13],62.6 ± 43 spikes/s
same,odor-evoked OSN spike response,[2],120 ± 29 spikes/s
same,odor-evoked OSN spike response,[3],122 ± 45 spikes/s
same,odor-evoked OSN spike response,[4],67.9 ± 29 spikes/s
same,odor-evoked OSN spike response,[6],121 ± 16 spikes/s
same,odor-evoked OSN spike response,[8],75.4 ± 13 spikes/s
same,odor-evoked OSN spike response,[9],119 ± 24 spikes/s
same,odor-evoked OSN spike response,[10],80 ± 39 spikes/s
CCCC(=O)CC [3-hexanone],odor-evoked OSN spike response,[13],59.3 ± 31 spikes/s
same,odor-evoked OSN spike response,[2],52 ± 27 spikes/s
same,odor-evoked OSN spike response,[4],51.3 ± 35 spikes/s
same,odor-evoked OSN spike response,[5],76 ± 7.4 spikes/s
same,odor-evoked OSN spike response,[10],65.5 ± 27 spikes/s
COC(=O)c1ccccc1 [methyl benzoate],odor-evoked OSN spike response,[1],55.9 ± 36 spikes/s
same,odor-evoked OSN spike response,[4],125 ± 48 spikes/s
same,odor-evoked OSN spike response,[10],86.1 ± 27 spikes/s
CC(=O)OCCC(C)C [Isopentyl acetate],odor-evoked OSN spike response,[2],55.5 ± 29 spikes/s
same,odor-evoked OSN spike response,[3],73.6 ± 38 spikes/s
same,odor-evoked OSN spike response,[4],56.7 ± 36 spikes/s
same,odor-evoked OSN spike response,[10],81.4 ± 33 spikes/s
CCCCCCCC/C=C\CCCCCCCC(=O)O [Oleic acid],odor-evoked OSN spike response,[1],43.9 ± 26 spikes/s
CCc1ccc(O)c(OC)c1 [4-Ethylguaiacol],odor-evoked OSN spike response,[2],57.6 ± 32 spikes/s
OCCc1ccccc1 [2-phenylethanol],odor-evoked OSN spike response,[3],63.9 ± 26 spikes/s
CCCC(=O)OCc1ccccc1 [benzyl butyrate],odor-evoked OSN spike response,[1],43.7 ± 32 spikes/s
same,odor-evoked OSN spike response,[4],56.9 ± 30 spikes/s
same,odor-evoked OSN spike response,[12],58.8 ± 31 spikes/s
